An excerpt weighted towards active compounds, which were near 1% of everything screened.
HEK293 viab – counter-screen for SNCA expression inhibitors: cell viability; AID 1671193; actives 0.12% (n = 150,000); Potency, µM (series often up to 57.1 µM), for the others: at the highest dose activity change, negative = cytotoxicity, most hits filed as cytotoxic; HEK-293-SNCA-luc viability, GF-AFC fluorescence, 24 h;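 also: potency is read from the fitted curve at half-maximal effect; 0% = DMSO-treated cells and -100% = medium-only wells without cells; nearly all actives have a fitted effect of over 30% in size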
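HEK-293-SNCA-luc cells (1500/well) plated 24 h, then exposed 24 h to a dilution series; GF-AFC added 30 min at 37C, fluorescence 405/540 nm; normalised to medium-only and DMSO wells, Hill fit.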
IP6K1 inhibitor – IP6K1 kinase inhibition. IP6K1 kinase, ADP-Glo luminescence, 2 h; active compounds read low. actives 0.81% (n = 140,000). activity change, % (series mostly up to about 58 µM). AID 1645851; in the data active = activity change below about -25%
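ADP-Glo luminescence measures ADP made by human IP6K1 during a 2 h RT reaction with ATP/IP6 (mix at 1.3 mM/130 uM); top library doses 57.5 and 19.1 uM final.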
GPT2 inhibitor – GPT2 alanine aminotransferase inhibition | Recombinant GPT2, coupled pyruvate oxidase/HRP Amplex Red fluorescence | AID 1671188 | Potency, µM (series often up to 57.7 µM), without a hit: top-dose activity change, negative = inhibition, hits mostly inhibitors | actives 0.25% (n = 100,000); also: potency is read from the fitted curve at half-maximal effect; nearly all actives have a fitted effect of over 60% in size
Target sequence (Q8TD30 whole entry, looked up): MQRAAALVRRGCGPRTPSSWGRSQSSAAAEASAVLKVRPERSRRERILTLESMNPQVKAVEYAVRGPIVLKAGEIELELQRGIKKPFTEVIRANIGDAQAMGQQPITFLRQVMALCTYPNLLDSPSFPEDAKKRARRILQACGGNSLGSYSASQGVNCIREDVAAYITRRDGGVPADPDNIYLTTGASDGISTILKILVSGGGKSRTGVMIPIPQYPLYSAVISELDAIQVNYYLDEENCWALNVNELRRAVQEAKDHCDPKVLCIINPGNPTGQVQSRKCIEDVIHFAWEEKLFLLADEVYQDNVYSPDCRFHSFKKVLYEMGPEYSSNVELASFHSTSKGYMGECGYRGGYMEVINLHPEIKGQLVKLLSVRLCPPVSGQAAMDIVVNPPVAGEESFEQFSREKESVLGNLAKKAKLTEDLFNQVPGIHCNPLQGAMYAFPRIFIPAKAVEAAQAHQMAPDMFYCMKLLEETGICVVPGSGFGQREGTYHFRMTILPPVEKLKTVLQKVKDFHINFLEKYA
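Fluorescence read-out: pyruvate from GPT2 turnover coupled to pyruvate oxidase, HRP and Amplex Red (0.2mM ThPP, 0.2U/mL PO and HRP, 50uM Amplex final). Substrates 250uM a-KG, 2mM L-alanine; enzyme 10ng/uL; 30 min RT.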
SNCA expr inh – SNCA gene expression inhibition; actives 0.17% (n = 140,000); HEK-293 SNCA-luciferase knock-in, luminescence, 24 h; Potency, µM (series often up to 57.2 µM), for inactives: top-dose activity change, negative = inhibition, most hits filed as inhibitors;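 also: potency is read from the fitted curve at half-maximal effect; plate controls were DMSO cells for no effect and cell-free wells for full effect; nearly all actives have a fitted effect of over 45% in size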
Numbers without * were called inactive; i = inactive; ? = inconclusive; · = not tested or not shown; ! = not active in a repeat; [ ] = another dose, or the depositor's remark. Unless noted, calls follow the shape of the dose curve; as a rule, active = well fitted curve in the direction sought with a large enough effect; inconclusive = small, poorly fitted or top-dose-only effect, or another doubt; inactive = no such curve, though single readings can be large; an effect the other way counts as inactive or inconclusive. Unless noted, % is scaled to controls: 0 for no effect and ±100 for the full control effect.

SMILES	HEK293 viab	IP6K1 inhibitor	GPT2 inhibitor	SNCA expr inh
Cc1cccc(NC(c2cccc(Cl)c2)c2ccc3cccnc3c2O)n1 (stereo unspecified)	-4%	0	·	8.9µM*
CNC(=O)CN(C)[C@H]1C[C@@H]2CO[C@H](C(C)C)C[C@@H]2C1	·	2	·	·
CN(C)c1ccc(-c2nccc(NCc3ccccc3)n2)cc1	-10%	·	·	-8%
COc1ccc(Cl)cc1-c1ccc2c(c1)C(=O)N1CC[C@H](NC(=O)c3cccs3)C[C@H]1C(=O)N2	-24%	-19	-12%	?
CN(Cc1ccccc1)Cc1cn([C@H]2CO[C@H]3[C@@H]2OC[C@@H]3NS(=O)(=O)c2cccc3cccnc23)nn1	1%	7	4.5µM*	-4%
C[C@@H]1O[C@@H](O[C@H]2[C@H](Oc3cc(O)c(C(=O)CCc4ccc(O)cc4)c(O)c3)O[C@H](CO)[C@@H](O)[C@@H]2O)[C@H](O)[C@H](O)[C@H]1O	-2%	15	7.1µM*	·
CC(=O)c1ccc(NC(=O)Cn2c(-c3ccc(F)cc3)nc(C)cc2=O)cc1	-15%	-3	-1%	31%
COc1cc2ncnc(Nc3ccc(F)c(Cl)c3)c2cc1NC(=O)/C=C/CN1CCCCC1	24µM*	2	-11%	·
O=C(c1ccc(-c2ncc3cnc(-c4ccccc4)cn23)cc1)N1CCc2cccnc21	?	-4	-5%[88.5 µM]	?
CCC(CC)C(=O)NC[C@@H]1C=C(C)[C@H](Cc2nc3ccc(OC)cc3[nH]2)C[C@H]1C(C)C	40µM*	5	i	?
Clc1ccc2ncc(-c3cccc(NC4CNC4)n3)n2c1	-30%	-4	?	0.61µM*
CCS(=O)(=O)c1oc(-c2ccc(F)cc2)nc1S(=O)(=O)c1ccc(Br)cc1	16µM*	-9	·	?
COC(=O)CNC(=O)c1nc2cccnc2n(Cc2ccccc2)c1=O	-11%	9	-5%	-22%
O=C(Nc1ccc(Br)cc1F)N1CCC(CN2CCCC2)CC1	5%	36	·	19%
COc1ccc(-n2c(=O)c(C(=O)NCc3cccc(F)c3)nc3cccnc32)cc1	-7%	2	i	?
COc1ccc2[nH]c3c(c2c1)CCNC31CCN(C(=O)c2cccnc2C)CC1	-3%[12.5 µM]	6	3%	20µM*
Cc1ccc(C)c(OCC(=O)c2ccc3c(c2)N(CCCC(=O)NC2CCCCC2)C(=O)CO3)c1	18µM*	-8	-15%	3%
CCCNC(=O)[C@H]1O[C@H]1C(=O)N[C@H](C(=O)N1CCC[C@@H]1C(=O)OC)C(C)CC (stereo partly specified)	22µM*	·	i	?
C[C@@]12C(=O)OC(=O)[C@@]1(C)C1CCC2O1	?	·	i	15µM*
CC(=O)NCCc1c[nH]c2ccc(O)cc12	-1%	·	3.2µM*	-8%
CN1CC(=O)N(C2CCCC2)Cc2c(NCCc3ccc(F)cc3)ncnc21	-6%	15	?	-3%
C=Cc1ccc(Cn2c(C(=O)O)c(CNCCc3ccccc3)c3ccc(C)cc32)cc1	28µM*	-4	·	?
CC1=C[C@@H](CNC(=O)CN(C)C)[C@H](C(C)C)C[C@H]1Cc1nnc(-c2ccccc2F)o1	?	16	-6%[88.5 µM]	?
O=[S+]([O-])(NC1CCCN(c2ccc3nnc(C4CC4)n3n2)C1)c1cccs1 (stereo unspecified)	·	8	·	·
CC(=O)Nc1ccc(NC(=O)c2nc(S(=O)(=O)Cc3ccc(F)cc3)ncc2Cl)cc1	7.9µM*	0	·	?
SMILES	HEK293 viab	IP6K1 inhibitor	GPT2 inhibitor	SNCA expr inh
NC(=O)c1c(OCc2c(F)cc(Br)cc2F)nsc1NC(=O)NCCCCN1CCCC1	?	15	1%	6.1µM*
CNCCC(Oc1ccccc1C)c1ccccc1 (stereo unspecified)	13%	·	3%	19%
COc1ccc(-c2ccc(C(=O)N3CCN(C(=O)c4ccccc4)CC3)cc2)nn1	·	-1	·	·
CCN1CCN(CCNC(=O)c2cccc3c2CCN3C(=O)Nc2ccc(C)cc2)CC1	-7%	6	-1%	13µM*
Cn1c(Oc2cccc(Cl)c2)nc2c1c(=O)n(Cc1ccccc1Cl)c(=O)n2C	-1%	33	·	-21%
Cc1ccccc1CC(=O)N1C[C@@H](CO)[C@H](NC(=O)c2ccccc2)C1	-3%	1	0%	-11%
Cc1ccc2nc(SCc3nc(-c4ccc(Cl)cc4)no3)[nH]c2c1	-9%	30	·	22µM*
CC1=C[C@@H](CNC(=O)c2ccccc2)[C@H](C(C)C)C[C@H]1Cc1nc2ccccc2n1C	11µM*	8	-1%[88.5 µM]	?
c1ccc(CN2CCNc3cnc(Nc4ccc(N5CCOCC5)cc4)cc3C2)cc1	?	-9	?	?
CC(C)C(=O)NCC1CN(Cc2ccccc2)C(=O)c2c(ccnc2-c2ccc(OCC(=O)O)cc2)O1 (stereo unspecified)	?	7	-17%	2.8µM*
COc1cccc(C(=O)NC2CCN(c3nccc(Nc4ccc(C)cc4)n3)CC2)c1	?	2	i	?
C=CC(=O)Nc1ccc(CN2C(=O)N(c3cc(OC)cc(OC)c3)Cc3cnc(Nc4ccc(N5CCN(C)CC5)cc4)nc32)cc1	19µM*	-18	-8%	·
c1nc2nc(Nc3ccc(N4CCOCC4)cc3)nc(NC3CCCCC3)c2[nH]1	?	-41*	?	?
CCOC(=O)c1c(C)[nH]c(C)c1S(=O)(=O)N(C)CC(=O)Nc1cc(Cl)ccc1OC	-11%	-28*	·	-10%
Cc1ccc(-c2nnc(SCc3cccc(C#N)c3)o2)cc1	-6%	-3	·	14%
COCCNC[C@@H]1C=C(C)[C@H](Cc2nnc(-c3ccc(OC)cc3)o2)C[C@H]1C(C)C	32µM*	22	?	?
C/C=C/C=C/C=C/C(=O)O[C@@H]1[C@@H](OC)C2=C(C(=O)N(C(CCC(=O)O)C(=O)O)C2)[C@@]2(C)CCCC(C)(C)[C@H]12 (stereo partly specified)	0%[23.9 µM]	-17	i	·
Cc1ccc(CSc2nc3ccncc3n2Cc2nc(-c3ccccc3C)oc2C)cc1	-1%	-4	·	10µM*
Cc1ccc(NC(=O)c2nc(S(=O)(=O)Cc3ccc(F)cc3)ncc2Cl)cc1C	?	-14	·	?
CC1=C[C@@H](CN2CCN(c3ccccn3)CC2)[C@H](C(C)C)C[C@H]1Cc1nnc(-c2cncn2C)o1	-23%	5	2%	-19%
C[C@](N)(Cc1ccc(O)c(O)c1)C(=O)O	?	4	7.9µM*	3%
C[C@H](NCc1ccc2c(c1)nc(NC(=O)c1ccc(-c3cn[nH]c3)s1)n2CCc1ccccc1)C(C)(C)C	?	·	4%	6.8µM*
Cc1cccc(-c2cccc(CN3CCC(NC(=O)Nc4ccc(Cl)cc4)CC3)c2)c1	?	-1	-5%	20µM*
COc1ccc(-c2noc(CSc3nc4ccccc4[nH]3)n2)cc1	?	-11	·	10%
O=C1NCCOCCN(S(=O)(=O)c2cccc(F)c2)[C@H]2CCC[C@@H]12	1%	3	i	0%

Screens (PubChem)
